Results filed as inconclusive are left out. Active and inactive are the calls of the source. Unless noted, calls come from the whole dose curve; as a rule, active = well fitted curve in the direction sought with a large enough effect in the repeat runs; inconclusive = weak or mixed curves; inactive = no such curve, though single readings can be large; an effect the other way counts as inactive or inconclusive.
Tests used:
[1] = qHTS assay to identify small molecule agonists of the estrogen receptor alpha (ER-alpha) signaling pathway in the presence of an antagonist - cell viability counter screen (AID 1259386);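 note: series mostly up to about 92 µM; cells exposed to compounds for 22 h at 37 °C before the viability read; nearly all actives have a fitted effect of over 30% in size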
Method in brief: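 VM7Luc4E2, stripped-serum pre-culture 5 d; 24hr plating; +ICI-182,780 10.0nM final; cpds 15 conc, 22hr, 37C/5% CO2; CellTiter-Fluor added at 21hr, fluorescence 1hr later.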

[2] = biological target: Progesterone receptor (Homo sapiens) (UniProt P06401); experiment: qHTS assay to identify small molecule agonists of the progesterone receptor (PR) signaling pathway (AID 1346784; calls by dose curve; note: nearly all actives have a fitted effect of over 30% in size)
Method in brief: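 Fluorescence from LiveBLAzer B/G FRET substrate cleavage (2 hr, RT) reported PR activation in PR-UAS-bla HEK 293T cells treated 16 hr at 37C/5% CO2 with compounds; medium contained 2% charcoal-stripped FBS.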

[3] = biological target: Progesterone receptor (Homo sapiens) (UniProt P06401); experiment: qHTS assay to identify small molecule antagonists of the progesterone receptor (PR) signaling pathway (AID 1346795; active = well fitted inhibition curve with a large enough effect in the signal ratio in the repeat runs, not every such curve was filed as active; the % refers to the signal ratio)
Method in brief: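 Fluorescence intensity measured 2 hr after adding beta-lactamase FRET substrate to PR-UAS-bla HEK293T cells that had been co-treated 16 hr with compound and 1 nM R5020 (final concentration) in 2% charcoal-stripped FBS.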

[4] = qHTS assay to identify small molecule antagonists of the progesterone receptor (PR) signaling pathway - cell viability counter screen (AID 1346798); note: series mostly up to about 92 µM; nearly all actives have a fitted effect of over 50% in size
Method in brief: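 CellTiter-Glo luminescence; PR-UAS-bla HEK293T, 3,000 cells/well; compound + R5020, 16 hr, 37C/5% CO2; 30 min RT before read.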

[5] = qHTS assay to identify small molecule antagonists of the TGF-beta/Smad signaling pathway - cell viability counter screen (AID 1346824); note: nearly all actives have a fitted effect of over 50% in size
Method in brief: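 SBE-bla HEK 293T cells, incubated overnight, then compound plus 0.25 ng/mL TGF-beta1 (stock added) for 5 hr at 37 C. Viability was read in the same wells by CellTiter-Glo luminescence after 30 min at room temperature.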

[6] = qHTS assay to identify small molecule agonists of the TGF-beta/Smad signaling pathway - cell viability counter screen (AID 1346829); note: top concentration of the series differs between compounds; nearly all actives have a fitted effect of over 45% in size
Method in brief: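 HEK 293T SBE-bla line, 5 hr compound exposure at 37 C, multiplexed CellTiter-Glo viability read by luminescence.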

[7] = qHTS assay to identify small molecule agonists of the TGF-beta/Smad signaling pathway (AID 1346859; active = well fitted activation curve with a large enough effect in the signal ratio in the repeat runs, not every such curve was filed as active; the % refers to the signal ratio; note: series mostly up to about 77 µM)
Method in brief: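 After overnight seeding, SBE-bla HEK 293T cells are dosed with compounds in DMSO and kept 5 hr at 37 C, 5% CO2. LiveBLAzer-type FRET substrate is then applied for 2 hr at room temperature.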

[8] = biological target: Thyrotropin-releasing hormone receptor (Homo sapiens) (UniProt P34981); experiment: qHTS assay to identify small molecule antagonists of the thyrotropin-releasing hormone receptor (TRHR) signaling pathway (AID 1346877; active = well fitted inhibition curve with a large enough effect in the repeat runs, not every such curve was filed as active; note: series mostly up to about 51 µM)
Method in brief: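 Intracellular calcium fluorescence, read kinetically every second over 3 min, reports TRH-evoked signalling in HEK293 cells carrying TRHR. Test compounds were added 5 min ahead of a 1 nM TRH challenge.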

[9] = biological target: Thyrotropin-releasing hormone receptor (Homo sapiens) (UniProt P34981); experiment: qHTS assay to identify small molecule agonists of the thyrotropin-releasing hormone receptor (TRHR) signaling pathway (AID 1346891; calls by dose curve;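 note: HEK293 cells expressing TRHR with calcium dye readout; series mostly up to about 58 µM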)
Method in brief: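 Compounds were tested as agonists at 15 concentrations, in triplicate, on TRHR-Hek293 cells; calcium-sensitive dye fluorescence was recorded for 3 min following addition.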

[10] = Human pregnane X receptor (PXR) small molecule agonists, qHTS cell viability counter screen (AID 1346977); note: nearly all actives have a fitted effect of over 50% in size
Method in brief: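 Viability counter screen: CellTiter-Fluor signal in PXR-Luc HepG2 cells, 24hr compound exposure, 37C, 5% CO2.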

[11] = Caspase-3/7 induction in CHO-K1 cells by small molecules, qHTS cell viability counter screen (AID 1346979); note: nearly all actives have a fitted effect of over 35% in size; note: potency is the fitted concentration of half-maximal effect
Method in brief: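 Viability readout by fluorescence (CellTiter-Fluor) on wild-type CHO-K1 cells exposed for 16hr at 37C and 5% CO2 to compounds delivered in DMSO; reagent incubated 1hr before reading.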

[12] = Caspase-3/7 induction in CHO-K1 cells by small molecules, qHTS assay (AID 1346980); note: nearly all actives have a fitted effect of over 15% in size
Method in brief: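 Wild-type CHO-K1 cells exposed to compounds for 17hr at 37 C, 5% CO2. Caspase-3/7 activity then measured by Caspase-Glo 3/7 luminescence after 30min at room temperature.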

[13] = Caspase-3/7 induction in HepG2 cells by small molecules, qHTS cell viability counter screen (AID 1346981); note: series mostly up to about 92 µM; nearly all actives have a fitted effect of over 30% in size
Method in brief: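 HepG2, WT, 2,000 cells/well; 5 hr pre-incubation 37 C/5% CO2; compound pin-transferred from DMSO; 16 hr exposure; CellTiter-Fluor, 1 hr; fluorescence read.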

[14] = biological target: Nuclear receptor subfamily 1 group I member 2 (Homo sapiens) (UniProt O75469); experiment: Human pregnane X receptor (PXR) small molecule agonists, qHTS assay (AID 1346982); note: nearly all actives have a fitted effect of over 35% in size; note: potency is the fitted concentration of half-maximal effect
Method in brief: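 Luciferase signal from ONE-Glo (30 min, room temperature) measured activation of hPXR-driven CYP3A4 reporter expression in PXR-Luc HepG2 cells treated with compounds for 24 hr at 37 C.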

[15] = biological target: Nuclear receptor subfamily 1 group I member 2 (Rattus norvegicus) (UniProt Q9R1A7); experiment: Rat pregnane X receptor (rPXR) activation by small molecules, qHTS assay (AID 1346983); conditions: rPXR luciferase reporter cells, One-Glo luminescence, 24 h; max activation: stronger effect = higher value; note: nearly all actives have a fitted effect of over 20% in size
Method in brief: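 Cell-based rPXR activation assay: rPXR cells, 2,000 per well, rested 5hr at 37 C, then exposed to compounds in DMSO for 24 hr at 37 C. Luciferase activity read by One-Glo luminescence after 30 min at room temperature.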

[16] = biological target: Nuclear receptor subfamily 1 group I member 2 (Homo sapiens) (UniProt O75469); experiment: CYP3A4 induction through human pregnane X receptor (PXR) by small molecules, qHTS assay (AID 1346984); note: nearly all actives have a fitted effect of over 40% in size
Method in brief: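 Luminescence readout: luciferase signal after One-Glo (30 min, room temperature), following 3 h at 37C with 3uM final Luciferin-IPA P450 substrate. Cells were DPX-2 (HepG2, PXR/CYP3A4-luc co-transfected) dosed for 24 h.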

[17] = biological target: Nuclear receptor subfamily 1 group I member 2 (Homo sapiens) (UniProt O75469); experiment: Human pregnane X receptor (PXR) activation by small molecules, qHTS assay (AID 1346985); note: nearly all actives have a fitted effect of over 40% in size
Method in brief: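 DPX-2 cells (HepG2 co-transfected with a PXR response element and a CYP3A4-promoter luciferase construct) were seeded at 2,000 per well, rested 5 hr at 37C, then exposed to DMSO-dissolved compounds for 24 hr. Activation was read as luciferase luminescence.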

[18] = biological target: Cytochrome P450 2D6 (Homo sapiens) (UniProt P10635); experiment: Cytochrome P450 Family 2 Subfamily D Member 6 (CYP2D6) small molecule antagonists: luciferase reporter qHTS assay (AID 1671196); note: nearly all actives have a fitted effect of over 50% in size; note: potency is the fitted concentration of half-maximal effect
Method in brief: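 Read-out is luminescence from luciferin formed by CYP2D6 turnover of a proluciferin substrate, recorded as relative luminescence units. Reactions ran 1 h at room temperature after NADPH regeneration solution was added.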

[19] = Caspase-3/7 induction in HepG2 cells by small molecules, qHTS assay (AID 1346978); note: nearly all actives have a fitted effect of over 15% in size
Method in brief: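 Wild-type HepG2 cells, 2,000/well, settled 5 hr at 37 C and 5% CO2, then compound-treated for 17 hr; caspase-3/7 activity read by luminescent Caspase-Glo 3/7 after 30 min at room temperature.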

[20] = qHTS assay to identify small molecule agonists of the progesterone receptor (PR) signaling pathway - cell viability counter screen (AID 1346799; calls by dose curve; note: nearly all actives have a fitted effect of over 45% in size)
Method in brief: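 In parallel with the beta-lactamase readout, cytotoxicity toward PR-UAS-bla HEK293T cells was measured by CellTiter-Glo luminescence following 16 hr compound incubation in 2% charcoal-stripped FBS medium.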
% is set by controls: 0 for no effect and ±100 for the full control effect.

Sequence of Thyrotropin-releasing hormone receptor (Homo sapiens) (P34981 whole entry, looked up): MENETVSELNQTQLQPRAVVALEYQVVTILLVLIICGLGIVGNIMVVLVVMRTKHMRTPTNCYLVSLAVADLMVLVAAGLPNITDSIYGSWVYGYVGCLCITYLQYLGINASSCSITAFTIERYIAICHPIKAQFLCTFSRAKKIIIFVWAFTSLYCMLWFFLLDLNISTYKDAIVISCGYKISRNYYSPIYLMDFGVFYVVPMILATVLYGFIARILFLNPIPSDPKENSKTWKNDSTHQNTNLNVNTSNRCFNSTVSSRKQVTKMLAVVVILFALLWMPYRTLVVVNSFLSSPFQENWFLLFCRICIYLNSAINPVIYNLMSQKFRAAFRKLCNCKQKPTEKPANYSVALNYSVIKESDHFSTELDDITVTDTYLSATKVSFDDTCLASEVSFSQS
Sequence of Nuclear receptor subfamily 1 group I member 2 (Rattus norvegicus) (Q9R1A7 whole entry, looked up): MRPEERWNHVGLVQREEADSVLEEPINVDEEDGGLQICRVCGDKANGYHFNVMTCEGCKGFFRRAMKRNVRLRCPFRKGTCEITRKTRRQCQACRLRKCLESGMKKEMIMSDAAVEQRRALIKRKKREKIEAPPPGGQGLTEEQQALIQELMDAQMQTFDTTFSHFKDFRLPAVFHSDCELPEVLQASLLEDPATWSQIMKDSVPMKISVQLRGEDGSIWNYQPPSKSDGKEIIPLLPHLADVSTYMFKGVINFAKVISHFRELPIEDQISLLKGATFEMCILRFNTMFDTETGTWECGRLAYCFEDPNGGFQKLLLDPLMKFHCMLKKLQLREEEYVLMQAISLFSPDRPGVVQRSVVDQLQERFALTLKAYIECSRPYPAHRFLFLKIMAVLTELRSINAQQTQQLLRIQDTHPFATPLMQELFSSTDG
Sequence of Cytochrome P450 2D6 (Homo sapiens) (P10635 whole entry, looked up): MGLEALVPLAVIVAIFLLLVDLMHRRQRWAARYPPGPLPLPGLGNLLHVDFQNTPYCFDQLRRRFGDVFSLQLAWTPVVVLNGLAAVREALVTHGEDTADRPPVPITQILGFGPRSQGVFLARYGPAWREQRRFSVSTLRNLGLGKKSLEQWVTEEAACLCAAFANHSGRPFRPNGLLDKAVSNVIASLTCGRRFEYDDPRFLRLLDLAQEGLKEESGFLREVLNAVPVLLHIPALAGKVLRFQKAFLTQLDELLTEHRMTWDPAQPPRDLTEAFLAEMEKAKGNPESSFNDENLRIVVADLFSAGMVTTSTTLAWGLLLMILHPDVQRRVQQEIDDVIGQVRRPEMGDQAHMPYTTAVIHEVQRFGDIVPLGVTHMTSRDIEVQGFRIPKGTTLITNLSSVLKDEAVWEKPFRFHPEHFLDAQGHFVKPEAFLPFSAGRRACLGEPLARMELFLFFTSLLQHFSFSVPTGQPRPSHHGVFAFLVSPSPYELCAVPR
Sequence of Nuclear receptor subfamily 1 group I member 2 (Homo sapiens) (O75469 whole entry, looked up): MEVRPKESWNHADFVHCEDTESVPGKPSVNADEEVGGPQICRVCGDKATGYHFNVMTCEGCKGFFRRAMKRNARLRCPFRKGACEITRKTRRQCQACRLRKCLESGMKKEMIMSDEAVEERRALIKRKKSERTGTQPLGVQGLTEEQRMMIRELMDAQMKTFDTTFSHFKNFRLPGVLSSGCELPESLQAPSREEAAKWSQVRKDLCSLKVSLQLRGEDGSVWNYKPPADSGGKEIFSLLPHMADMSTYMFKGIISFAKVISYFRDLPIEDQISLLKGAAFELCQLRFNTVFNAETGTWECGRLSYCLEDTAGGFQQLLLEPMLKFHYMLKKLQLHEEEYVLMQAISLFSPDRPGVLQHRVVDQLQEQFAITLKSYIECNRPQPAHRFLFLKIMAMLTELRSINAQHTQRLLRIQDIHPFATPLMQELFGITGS
Sequence of Progesterone receptor (Homo sapiens) (P06401 whole entry, looked up): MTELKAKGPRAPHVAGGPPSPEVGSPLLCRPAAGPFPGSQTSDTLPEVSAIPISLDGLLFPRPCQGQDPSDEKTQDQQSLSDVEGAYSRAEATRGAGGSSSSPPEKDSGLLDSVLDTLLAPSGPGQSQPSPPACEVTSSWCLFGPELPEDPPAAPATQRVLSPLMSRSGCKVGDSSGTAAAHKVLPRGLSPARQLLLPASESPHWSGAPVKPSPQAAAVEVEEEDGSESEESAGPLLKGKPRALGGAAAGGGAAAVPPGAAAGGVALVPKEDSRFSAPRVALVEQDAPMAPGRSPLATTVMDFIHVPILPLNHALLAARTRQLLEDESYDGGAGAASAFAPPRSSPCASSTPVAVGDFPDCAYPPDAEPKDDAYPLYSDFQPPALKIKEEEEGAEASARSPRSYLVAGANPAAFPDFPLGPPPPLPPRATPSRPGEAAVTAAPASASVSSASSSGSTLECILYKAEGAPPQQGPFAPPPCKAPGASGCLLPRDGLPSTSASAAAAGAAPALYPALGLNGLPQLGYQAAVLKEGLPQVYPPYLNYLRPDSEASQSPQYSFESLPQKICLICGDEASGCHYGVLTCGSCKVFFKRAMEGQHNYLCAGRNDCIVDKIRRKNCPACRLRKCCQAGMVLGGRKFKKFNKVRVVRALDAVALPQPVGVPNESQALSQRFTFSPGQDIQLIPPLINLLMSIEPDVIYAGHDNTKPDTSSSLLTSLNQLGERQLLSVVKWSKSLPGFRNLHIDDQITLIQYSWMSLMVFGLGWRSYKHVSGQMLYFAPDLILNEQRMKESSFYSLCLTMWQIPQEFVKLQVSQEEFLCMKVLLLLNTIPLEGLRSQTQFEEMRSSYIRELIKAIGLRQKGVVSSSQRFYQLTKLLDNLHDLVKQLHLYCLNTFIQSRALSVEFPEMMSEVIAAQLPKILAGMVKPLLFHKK

NC(=S)N/N=C/c1cccnc1
inactive: Potency [1] | outcome [2] | Potency [3] | Potency [4] | Potency [5] | Potency [6] | outcome [7] | outcome [8] | Potency [9] | Potency [10] | Potency [11] | Potency [12] | Potency [13] | Potency [14] | max activation [15] -5.63% | Potency [16] | Potency [17] | Potency [18]

CC(=O)c1ccc2c(c1)[C@H](NC(=O)c1ccc(F)cc1)[C@@H](O)C(C)(C)O2
inactive: Potency [1] | outcome [2] | Potency [3] | Potency [4] | Potency [5] | Potency [6] | outcome [7] | outcome [8] | Potency [9] | Potency [10] | outcome [19] | Potency [12] | Potency [14]
active: Potency [18] 18.8 µM

O=S1(=O)N=C(O)c2ccccc21
inactive: Potency [1] | outcome [2] | Potency [3] | Potency [4] | Potency [5] | Potency [6] | outcome [7] | outcome [8] | Potency [9] | Potency [10] | outcome [19] | Potency [11] | Potency [12]

CC(=O)O[C@H]1C[C@@H]2CC[C@@H]3[C@H](CC[C@@]4(C)[C@H]3C[C@H]([N+]3(C)CCCCC3)[C@@H]4OC(C)=O)[C@@]2(C)C[C@@H]1N1CCCCC1
inactive: Potency [1] | outcome [2] | Potency [3] | Potency [4] | Potency [5] | Potency [6] | outcome [7] | outcome [8] | Potency [9] | Potency [10] | outcome [19] | Potency [11] | Potency [13] | Potency [14] | max activation [15] -3.12% | Potency [16] | Potency [17]

CCN1CCC[C@H]1CNC(=O)c1c(OC)ccc(Br)c1OC
inactive: Potency [1] | outcome [2] | Potency [3] | Potency [4] | Potency [5] | Potency [6] | outcome [7] | Potency [10] | outcome [19] | Potency [11] | Potency [12] | Potency [13] | Potency [14] | max activation [15] 7.68% | Potency [16] | Potency [17]

CNS(=O)(=O)Cc1ccc2[nH]cc(CCN(C)C)c2c1
inactive: Potency [1] | outcome [2] | Potency [3] | Potency [4] | Potency [5] | Potency [6] | outcome [7] | outcome [8] | Potency [10] | outcome [19] | Potency [12] | Potency [13] | max activation [15] -4.94% | Potency [16] | Potency [17]
active: Potency [18] 24.5 µM

CC1=CC(=O)/C(=C(/C)O)C(=O)O1
inactive: Potency [1] | outcome [2] | Potency [3] | Potency [4] | Potency [5] | Potency [6] | outcome [7] | outcome [8] | Potency [9] | Potency [10] | outcome [19] | Potency [11] | Potency [12] | Potency [13] | Potency [14] | Potency [18]

COc1cc(C(C)(C)C)c(O)c(C(C)(C)C)c1
inactive: Potency [1] | outcome [2] | Potency [3] | Potency [4] | Potency [5] | Potency [6] | outcome [7] | outcome [8] | Potency [9] | Potency [10] | outcome [19] | Potency [11] | Potency [12] | Potency [13] | Potency [18]

Cc1cc(CC(=O)O)c(C)n1-c1ccc(Cl)cc1
inactive: Potency [1] | outcome [2] | Potency [3] | Potency [4] | Potency [5] | Potency [6] | outcome [7] | outcome [8] | Potency [10] | outcome [19] | Potency [11] | Potency [13] | Potency [14] | max activation [15] 0.177% | Potency [16] | Potency [17]

CC(C)c1ccccc1C(C)C
inactive: Potency [1] | outcome [2] | Potency [3] | Potency [4] | Potency [5] | Potency [6] | outcome [7] | Potency [10] | outcome [19] | Potency [12] | Potency [13] | Potency [14]

CCCCCOC(=O)COc1cc(N2C(=O)C3=C(CCCC3)C2=O)c(F)cc1Cl
active: Potency [18] 25.2 µM
inactive: Potency [1] | outcome [2] | Potency [3] | Potency [4] | Potency [20] | Potency [5] | Potency [6] | outcome [7] | outcome [19] | Potency [12] | Potency [13]

CCCCCCCCCCCCCCCBr
inactive: Potency [1] | outcome [2] | Potency [3] | Potency [4] | Potency [5] | Potency [6] | outcome [7] | Potency [10] | outcome [19] | Potency [11] | Potency [12] | Potency [13] | Potency [14] | Potency [18]

CC1CCc2cc(F)cc3c(=O)c(C(=O)O)cn1c23 (stereo not given)
inactive: Potency [1] | outcome [2] | Potency [3] | Potency [4] | Potency [20] | Potency [5] | Potency [10] | outcome [19] | Potency [12] | Potency [13] | Potency [18]

O=C(Cl)c1c(Cl)cccc1Cl
inactive: Potency [1] | outcome [2] | Potency [3] | Potency [4] | Potency [5] | Potency [6] | outcome [7] | outcome [8] | Potency [9] | Potency [10] | outcome [19] | Potency [11] | Potency [12] | Potency [13] | Potency [14] | Potency [18]

CC/C(=C\C(=N/O)C(N)=O)C(C)[N+](=O)[O-] (stereo not given)
inactive: Potency [1] | outcome [2] | Potency [3] | Potency [4] | Potency [5] | Potency [6] | outcome [7] | outcome [8] | Potency [9] | Potency [10] | outcome [19] | Potency [11] | Potency [13] | Potency [14] | Potency [18]

CN(C)C/C=C(/c1ccc(Br)cc1)c1cccnc1
inactive: Potency [1] | outcome [2] | Potency [20] | Potency [5] | Potency [6] | outcome [7] | outcome [8] | Potency [9] | Potency [11] | Potency [12] | Potency [13] | max activation [15] -0.374%

Cc1cccc(OCCOc2cccc(C)c2)c1
inactive: Potency [1] | outcome [2] | Potency [20] | Potency [5] | Potency [6] | outcome [7] | outcome [8] | Potency [10] | Potency [11] | Potency [12] | Potency [13] | Potency [18]

O=C(O)c1cccc(N(Cc2cccnc2)c2ccc(OC(F)F)c(OC(F)F)c2)c1
active: Potency [11] 68.6 µM | Potency [14] 43.3 µM
inactive: Potency [1] | outcome [2] | Potency [4] | Potency [5] | Potency [6] | Potency [10] | outcome [19] | Potency [12]
